AmpC inh no detg = inhibitors of E. coli AmpC beta-lactamase without detergent; AID 485341; P00811; 330,000 compounds, 0.52% hits; Potency, µM (doses to about 57.1 µM), without a hit: at the top dose activity change, negative = inhibition, most hits filed as inhibitors; AmpC nitrocefin hydrolysis, absorbance 480 nm, 0.0001% Triton;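 further: plate controls were no compound for no effect and no enzyme for full effect; nearly all actives have a fitted effect of over 20% in size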
Target sequence (P00811 whole entry, looked up): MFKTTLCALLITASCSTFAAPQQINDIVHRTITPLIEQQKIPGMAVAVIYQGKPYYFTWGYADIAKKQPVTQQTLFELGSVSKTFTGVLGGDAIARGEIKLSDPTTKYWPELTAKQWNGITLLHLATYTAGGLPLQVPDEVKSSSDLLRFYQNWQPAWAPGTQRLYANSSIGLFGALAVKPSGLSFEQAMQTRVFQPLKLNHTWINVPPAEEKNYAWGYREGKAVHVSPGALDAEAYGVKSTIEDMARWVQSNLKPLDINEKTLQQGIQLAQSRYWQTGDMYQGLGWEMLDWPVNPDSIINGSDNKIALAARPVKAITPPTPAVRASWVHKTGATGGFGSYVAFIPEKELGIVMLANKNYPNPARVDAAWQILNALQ
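AmpC (5.3 nM in the dispensed reagent) in 20 mM phosphate pH 7.0 with 0.01% (detergent screen) or 0.0001% Triton X-100 was preincubated with compounds for 15 min at room temperature. Nitrocefin was then added from an 800 uM solution, and hydrolysis was followed at 480 nm.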
AmpC inh detg = inhibitors of E. coli AmpC beta-lactamase with detergent. Potency, µM (highest dose often 114 µM), without a hit: top-dose activity change, negative = inhibition, most hits filed as inhibitors. 370,000 compounds, 0.041% hits. AmpC hydrolysis of nitrocefin, absorbance 480 nm, 0.01% Triton. P00811. AID 485294;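 further: 0% = no-compound wells and -100% = no-enzyme wells; nearly all actives have a fitted effect of over 25% in size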
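AmpC (5.3 nM in the dispensed reagent) in 20 mM phosphate pH 7.0 with 0.01% (detergent screen) or 0.0001% Triton X-100 was preincubated with compounds for 15 min at room temperature. Nitrocefin was then added from an 800 uM solution, and hydrolysis was followed at 480 nm.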
Sm TGR block = inhibitors of Schistosoma mansoni thioredoxin glutathione reductase. 360,000 compounds, 3% hits. Potency, µM (top dose mostly 114 µM), without a hit: at the highest dose activity change, negative = inhibition, most hits filed as inhibitors. purified TGR, DTNB reduction, TNB absorbance 405 nm. Q962Y6. AID 485364; further: on the % scale 0 is the no-effect control and ±100 the full control effect; nearly all actives have a fitted effect of over 60% in size
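Kinetic colorimetric format: TGR-catalysed, NADPH-driven DTNB reduction monitored via TNB absorbance. Enzyme dispensed at 20 nM; compound exposure 15 min at room temperature before reaction start.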
Pf growth 48h = inhibits P. falciparum growth in the first generation, 48 h. Potency, µM (top dose mostly 28.7 µM), for the others: top-dose activity change, negative = inhibition, actives largely listed as inhibitors. 310,000 compounds, 5.9% hits. P. falciparum luciferase growth in erythrocytes, 48 h; further: on the % scale 0 is the no-effect control and ±100 the full control effect
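Luciferase-expressing P. falciparum in infected erythrocytes (2% hematocrit, 0.1% parasitemia final) in RPMI 1640/0.5% Albumax were exposed to compound for 48 hours at 37 C, 5% CO2; growth read as luminescence.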
SARS PLpro yeast = SARS-CoV PLP inhibition in yeast; AID 485353; 330,000 compounds, 0.19% hits; Potency, µM (doses to about 32.9 µM), for the others: at the top dose activity, positive = growth rescue, hits mostly activators; S. cerevisiae expressing SARS-CoV PLpro, growth rescue; calls by dose curve; further: 0% is about no effect; nearly all actives have a fitted effect of over 55% in size
Pf growth 96h = P. falciparum growth inhibition at 96 hour, primary screen for plastid delayed-death inhibitors; Potency, µM (highest dose often 28.7 µM), for the others: top-dose activity change, negative = inhibition, actives largely listed as inhibitors; P. falciparum luciferase reporter growth, 96 h; 320,000 compounds, 6.9% hits; further: on the % scale 0 is the no-effect control and ±100 the full control effect
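Compounds incubated with erythrocytes infected by luciferase-expressing P. falciparum (2% hematocrit, 0.05% parasitemia final) for 96 hours, 37 C in 5% CO2. Growth inhibition scored as decreased luciferase luminescence.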
The depositor's hits bear a star; [ ] = dose if it differs, or a comment. Only some compounds are listed: those with a hit (about 12% of all), similar ones and a draw of the others. Unless noted, the call rests on the fitted dose curve; in most records, active means well fitted curve in the direction sought with a large enough effect; inconclusive means small, poorly fitted or top-dose-only effect, or another doubt; inactive means no such curve, though single readings can be large; an effect the other way counts as inactive or inconclusive. Potency means the concentration at half of the fitted maximal effect.

Results for CCOC(=O)CON1C(=O)c2ccccc2C1=O ?
AmpC inh no detg: -10.7%; AmpC inh detg: -0.4%; Sm TGR block: -9.8%; Pf growth 48h: 0.3%; SARS PLpro yeast: -2.3%

How did O=C(OCCCCN1C(=O)c2ccccc2C1=O)c1n[nH]c2ccccc12 do in these assays?
AmpC inh no detg: -11.2%; AmpC inh detg: 0.3%; Sm TGR block: 0.6%; Pf growth 48h: inconclusive; SARS PLpro yeast: -6.3%; Pf growth 96h: 13.1µM*

How did O=C(NCc1cccnc1)/C(=C/c1ccc(-c2cccc(Cl)c2)o1)S(=O)(=O)c1ccccc1 do in these assays?
AmpC inh no detg: 0.6%; AmpC inh detg: -5.6%; Sm TGR block: inconclusive; Pf growth 48h: 13.1µM*; SARS PLpro yeast: 2.5%; Pf growth 96h: 3.29µM*

What do the screens show for `Cc1ccc(N(CC(=O)NC(C)(C)C)C(=O)CS(=O)CC(=O)Nc2ccc3c(c2)OCO3)cc1` (stereo unspecified)?
AmpC inh no detg: 33.5%; AmpC inh detg: 2.5%; Sm TGR block: 0.0%; Pf growth 48h: 71.9%; SARS PLpro yeast: 0.7%; Pf growth 96h: inconclusive

What do the screens show for `CC1=C(C(=O)OCC(C)C)C(c2ccccc2Cl)NC(=O)N1C` (stereo unspecified)?
AmpC inh no detg: 37.0%; AmpC inh detg: inconclusive; Sm TGR block: inconclusive; SARS PLpro yeast: 7.1%; Pf growth 96h: -40.8%

What do the screens show for `CN1C(=O)C(O)(CC(=O)c2cccc(-n3cccc3)c2)c2ccccc21` (stereo unspecified)?
AmpC inh no detg: 8.4%; AmpC inh detg: -2.1%; Sm TGR block: 0.0%; Pf growth 48h: 9.28µM*; SARS PLpro yeast: -18.7%; Pf growth 96h: -2.3%

How did Nc1cc(Cl)ccc1Nc1ccncc1 do in these assays?
AmpC inh no detg: -21.5%; AmpC inh detg: -14.7%; Sm TGR block: 0.2%; Pf growth 48h: 15.1%; SARS PLpro yeast: -2.8%; Pf growth 96h: inconclusive

Results for Cc1ccc(NC2=C(Cl)C(=O)OC2NC(=O)c2ccccc2)cc1 (stereo unspecified) ?
AmpC inh no detg: -35.6%; AmpC inh detg: -10.9%; Sm TGR block: -7.6%; Pf growth 48h: inconclusive; SARS PLpro yeast: -8.1%; Pf growth 96h: 1.04µM*

Results for CC(=O)Nc1sc2c(c1C(c1ccccc1)N1CCOCC1)CCCC2 (stereo unspecified) ?
AmpC inh no detg: -22.4%; AmpC inh detg: 0.7%; Sm TGR block: -31.4%; Pf growth 48h: inconclusive; SARS PLpro yeast: -0.8%

How did COc1cc(C(=S)N2CCOCC2)ccc1OS(=O)(=O)c1ccc(NC(C)=O)cc1 do in these assays?
AmpC inh no detg: -10.0%; AmpC inh detg: -8.5%; Sm TGR block: -4.6%; Pf growth 48h: 14.3%; SARS PLpro yeast: 9.1%; Pf growth 96h: 20.1%

Results for NC(CSCC(=O)O)C(=O)O (stereo unspecified) ?
Pf growth 48h: 9.1%; Pf growth 96h: 4.6%

How did COc1ccc(S(=O)(=O)NCc2ccc3c(c2)CCN3C(C)=O)cc1OC do in these assays?
AmpC inh detg: 16.0%; Sm TGR block: 2.5%

What do the screens show for `CCn1c(SCc2ccc([N+](=O)[O-])cc2)nnc1C(C)NC(=O)c1ccccc1Br` (stereo unspecified)?
AmpC inh no detg: -13.8%; AmpC inh detg: 1.7%; Sm TGR block: 1.8%; Pf growth 48h: -21.9%; SARS PLpro yeast: -8.9%; Pf growth 96h: inconclusive

What do the screens show for `Cc1cccc(C)c1NC(=O)/C(=C/c1ccco1)c1ccccc1`?
AmpC inh no detg: -24.5%; AmpC inh detg: -0.9%; Sm TGR block: 31.6µM*; SARS PLpro yeast: -4.1%; Pf growth 96h: 10.4µM*

What do the screens show for `O=C(Nc1ccccc1)OCC(CN1CCCCC1)OC(=O)Nc1ccccc1` (stereo unspecified)?
AmpC inh no detg: -11.4%; AmpC inh detg: inconclusive; Sm TGR block: 5.4%; Pf growth 48h: inconclusive; Pf growth 96h: inconclusive

Results for CCc1noc(C)c1C(=O)Nc1cc(S(=O)(=O)N(CC)CC)ccc1N1CCOCC1 ?
AmpC inh no detg: 121.1%; AmpC inh detg: -9.0%; Sm TGR block: -13.0%; Pf growth 48h: inconclusive; SARS PLpro yeast: -3.8%; Pf growth 96h: inconclusive

How did O=C(c1ccccc1)N1CCCC(c2nc3c(nnn3Cc3ccccc3)c(=O)[nH]2)C1 (stereo unspecified) do in these assays?
AmpC inh no detg: -4.6%; AmpC inh detg: -2.8%; Sm TGR block: -1.5%; Pf growth 48h: 13.1µM*; SARS PLpro yeast: -1.5%; Pf growth 96h: 39.1%

What do the screens show for `Cc1ccc(NC(=O)CCc2nc(-c3ccccc3F)no2)c(C)c1`?
AmpC inh detg: 18.7%; Sm TGR block: 1.0%

What do the screens show for `O=C(C1CCC1)N1CCc2cc(S(=O)(=O)N3CCN(c4ccccn4)CC3)ccc21`?
AmpC inh no detg: 31.6%; AmpC inh detg: -15.0%; Sm TGR block: -8.0%; Pf growth 48h: 10.4µM*; SARS PLpro yeast: -0.1%; Pf growth 96h: -1.7%

Results for COC(=O)C1=C(C)N(Cc2ccccc2)C(=NCCc2c[nH]c3ccccc23)N[C@H]1c1ccccc1 ?
AmpC inh no detg: -13.9%; AmpC inh detg: -1.7%; Sm TGR block: -4.4%; Pf growth 48h: inconclusive; SARS PLpro yeast: 3.2%; Pf growth 96h: 8.28µM*

How did Cc1nn(CC(=O)Nc2ccc3c(c2)nc2n3CCN(C3CCCCC3)C2)c(=O)c2ccccc12 do in these assays?
AmpC inh no detg: 53.8%; AmpC inh detg: -7.9%; Sm TGR block: 17.8µM*; Pf growth 48h: inconclusive; SARS PLpro yeast: -0.4%; Pf growth 96h: inconclusive

Results for Cc1ccc(-c2nnc3ccc(SCC(=O)NCc4ccco4)nn23)cc1 ?
AmpC inh no detg: -13.5%; AmpC inh detg: -20.4%; Sm TGR block: 50.1µM*; Pf growth 48h: -11.0%; SARS PLpro yeast: 2.6%; Pf growth 96h: 145.1%

What do the screens show for `CCN(c1ccccc1)S(=O)(=O)c1ccc(OC)c(NC(=O)C2=NN(c3ccccc3)C(=O)CC2)c1`?
AmpC inh no detg: -3.9%; AmpC inh detg: -15.7%; Sm TGR block: 6.1%; Pf growth 48h: 11.7µM*; SARS PLpro yeast: -4.1%; Pf growth 96h: inconclusive

What do the screens show for `O=C(Nc1ccc(S(=O)(=O)Nc2ncccn2)cc1)c1cccc(S(=O)(=O)N2CCOCC2)c1`?
AmpC inh no detg: -7.9%; AmpC inh detg: 6.6%; Sm TGR block: 4.1%; Pf growth 48h: 2.1%; SARS PLpro yeast: -0.2%; Pf growth 96h: 32.5%

Results for Cc1cccc(N2C(=O)CS(=O)(=O)C23C(=O)N(C)c2ccccc23)c1 (stereo unspecified) ?
AmpC inh detg: -5.4%; Sm TGR block: 5.6%

Results for COc1ccccc1N1CCN(S(=O)(=O)CCNC(=O)C2CCCCC2)CC1 ?
AmpC inh no detg: 59.2%; AmpC inh detg: -17.8%; Sm TGR block: -6.0%; Pf growth 48h: -6.0%; SARS PLpro yeast: -4.5%; Pf growth 96h: 2.2%

How did O=C(Nc1cccc(-c2nc3ncccc3o2)c1)c1ccc(-c2cccc(Cl)c2Cl)o1 do in these assays?
AmpC inh detg: 0.8%; Sm TGR block: inconclusive
